Source: PubChem BioAssay (NCI)
About 79,000 compounds went through this panel and 15% of them were active in at least one assay; those are over-represented in the sample as a whole. The source made the active and inactive calls. No stated cut-off is given here; in the data, active means growth inhibition above about 70%; inactive means the rest.

How the values were obtained:
[1] = NCI Yeast Anticancer Drug Screen. Data for the rad52 strain (AID 147);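 further: 0% = growth of vehicle-treated control cultures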; settings: S. cerevisiae rad52 mutant growth inhibition, hits give high values
In short: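 Inhibition of yeast growth, referenced to vehicle controls, was the measured output for a strain with defective DNA damage repair.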

[2] = NCI Yeast Anticancer Drug Screen. Data for the wt1 strain (AID 149);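 further: 0% = growth of vehicle-treated wt1 cultures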; settings: S. cerevisiae wt1 strain (SPY 50644) growth inhibition, hits give high values
In short: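 Using yeast strain wt1, compound-induced growth inhibition was determined against vehicle-treated cultures.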

[3] = NCI Yeast Anticancer Drug Screen. Data for the rad50EPP+ strain (AID 151);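 further: 0% = growth of vehicle-treated control cultures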; settings: S. cerevisiae rad50 mutant strain, hits give high values
In short: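 Genetically defined yeast (rad50EPP+, DNA damage repair alteration) is grown with compound, and inhibition of growth is expressed relative to vehicle-treated controls.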

[4] = NCI Yeast Anticancer Drug Screen. Data for the mgt1 strain (AID 153); settings: S. cerevisiae mgt1 mutant growth inhibition, hits give high values
In short: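 In the mgt1 strain, test compounds were added and growth inhibition was determined relative to vehicle-treated controls.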

[5] = NCI Yeast Anticancer Drug Screen. Data for the rad50 strain (AID 155);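 further: 0% = growth of vehicle-only cultures of the same strain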; settings: S. cerevisiae rad50 strain growth inhibition, hits give high values
In short: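 Relative growth inhibition (compound vs vehicle) was measured in yeast with a defined repair-gene alteration.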

[6] = NCI Yeast Anticancer Drug Screen. Data for the mec2-1 strain (AID 157); settings: S. cerevisiae mec2-1 strain, hits give high values
In short: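 Each compound was tested on mec2-1 yeast, a strain altered in DNA damage repair or cell cycle control. Growth inhibition is reported relative to vehicle.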

[7] = NCI Yeast Anticancer Drug Screen. Data for the rad14 strain (AID 159);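 further: 0% = growth of vehicle-treated control cultures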; settings: S. cerevisiae rad14 strain growth inhibition, hits give high values
In short: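 Screen for anticancer potential: a yeast strain altered in DNA damage repair is grown with compound, and reduced growth is quantified against vehicle controls.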

[8] = NCI Yeast Anticancer Drug Screen. Data for the sgs1 mgt1 strain (AID 161);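 further: 0% = growth of cultures given vehicle only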; settings: S. cerevisiae sgs1 mgt1 strain, hits give high values
In short: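 Mutant yeast exposed to compound; growth scored against vehicle-only wells.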

[9] = NCI Yeast Anticancer Drug Screen. Data for the CLN2oe strain (AID 163);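 further: 0% = growth of vehicle-only control cultures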; settings: S. cerevisiae CLN2oe strain, hits give high values
In short: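 First, the altered yeast strain was treated with each compound; second, its growth was measured; finally, inhibition was derived by comparison with vehicle controls.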

[10] = NCI Yeast Anticancer Drug Screen. Data for the cln2 rad14 strain (AID 165);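 further: 0% = growth equal to vehicle treated cultures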; settings: S. cerevisiae cln2 rad14 strain, hits give high values
In short: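 Test compounds were added to cln2 rad14 yeast cultures; inhibition of growth was then determined by comparison with vehicle treatment.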

[11] = NCI Yeast Anticancer Drug Screen. Data for the bub3 strain (AID 167); settings: S. cerevisiae bub3 mutant strain, hits give high values
In short: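 Screening used yeast with an engineered genetic alteration affecting cell cycle control. Compound-exposed cultures were compared with vehicle cultures, and reduced growth was taken as inhibition.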

[12] = NCI Yeast Anticancer Drug Screen. Data for the wt2 strain (AID 169);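 further: 0% = growth of vehicle-treated yeast cultures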; settings: S. cerevisiae wt2 strain growth inhibition, hits give high values
In short: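 The panel's yeast strains carry defined changes in DNA repair or cell cycle genes. Each strain is grown with compound, and growth loss is scored relative to vehicle.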

[13] = NCI Yeast Anticancer Drug Screen. Data for the mlh1 strain (AID 171);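 further: 0% = growth of vehicle-treated control cultures of the same strain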; settings: S. cerevisiae mlh1 strain growth inhibition, hits give high values
In short: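 Inhibition values reflect reduced yeast growth in the presence of compound, referenced to vehicle controls, using a strain chosen for its alteration in DNA repair or cell cycle control.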

[14] = NCI Yeast Anticancer Drug Screen. Data for the sgs1 strain (AID 173);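 further: 0% = growth of vehicle-only control cultures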; settings: S. cerevisiae sgs1 mutant, hits give high values
In short: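 Vehicle-treated cultures served as reference for growth inhibition of a yeast strain altered in DNA damage repair or cell cycle control after compound exposure.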

[15] = NCI Yeast Anticancer Drug Screen. Data for the mlh1 rad18 strain (AID 175); settings: S. cerevisiae mlh1 rad18 strain growth inhibition, hits give high values
In short: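 Inhibition values reflect reduced growth of mutant yeast versus vehicle-treated controls following compound exposure; the mutations affect DNA damage repair.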

[16] = NCI Yeast Anticancer Drug Screen. Data for the rad18 strain (AID 177); settings: S. cerevisiae rad18 mutant growth inhibition, hits give high values
In short: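 Steps: expose repair-mutant yeast to compound; measure growth; express as inhibition relative to vehicle control.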

[17] = at 5.0 µM (retest, dose inferred, filed as 0.5)
[18] = at 50.0 µM (retest, dose inferred, filed as 5.0)

Measured: growth inhibition

CC(=O)Nc1ccc2c(c1)C(=Nc1ccc(C(=O)O)cc1)c1ccccc1-2
inactive: [1]; at 1.2 µM -4% | [1]; at 3.7 µM -2% | [1]; at 11.0 µM 4% | [1]; at 33.0 µM 47% | [2]; at 1.2 µM 1% | [2]; at 3.7 µM 6% | [2]; at 11.0 µM 5% | [2]; at 33.0 µM 13% | [2]; at 100.0 µM 51% | [3]; at 1.2 µM 0% | [3]; at 3.7 µM 7% | [3]; at 11.0 µM 28% | [3]; at 33.0 µM 67% | [4]; at 1.2 µM -2% | [4]; at 3.7 µM -5% | [4]; at 11.0 µM -5% | [4]; at 33.0 µM 3% | [5]; at 1.2 µM -1% | [5]; at 3.7 µM 0% | [5]; [17] 6% | [5]; at 11.0 µM 9% | [5]; at 33.0 µM 47% | [5]; [18] 52% | [6]; at 1.2 µM 1% | [6]; at 3.7 µM 4% | [6]; [17] -3% | [6]; at 11.0 µM 9% | [6]; at 33.0 µM 22% | [6]; [18] 57% | [6]; at 50.0 µM 65.8% | [7]; at 1.2 µM -2% | [7]; at 3.7 µM 1% | [7]; at 11.0 µM 5% | [7]; at 33.0 µM 30% | [8]; [17] -15% | [8]; [18] 6% | [9]; at 1.2 µM 1% | [9]; at 3.7 µM -11% | [9]; at 11.0 µM 3% | [9]; at 33.0 µM 14% | [9]; at 100.0 µM 47% | [10]; [17] -8% | [10]; [18] 8% | [10]; at 50.0 µM 43.9% | [11]; at 1.2 µM -2% | [11]; at 3.7 µM -5% | [11]; [17] -7% | [11]; at 11.0 µM 0% | [11]; at 33.0 µM 11% | [11]; [18] 23% | [11]; at 100.0 µM 50% | [12]; at 1.2 µM -2% | [12]; at 3.7 µM -2% | [12]; at 11.0 µM -2% | [12]; at 33.0 µM 9% | [13]; at 1.2 µM -3% | [13]; at 3.7 µM 1% | [13]; at 11.0 µM 2% | [13]; at 33.0 µM 15% | [14]; at 1.2 µM -1% | [14]; at 3.7 µM 2% | [14]; at 11.0 µM 9% | [14]; at 33.0 µM 25% | [15]; [17] -7% | [16]; at 1.2 µM 5% | [16]; at 3.7 µM 15% | [16]; at 11.0 µM 47%
active: [1]; at 100.0 µM 96% | [3]; at 100.0 µM 92% | [4]; at 100.0 µM 91% | [5]; at 50.0 µM 91% | [5]; at 100.0 µM 95% | [6]; at 100.0 µM 78% | [7]; at 100.0 µM 97% | [8]; at 50.0 µM 74% | [11]; at 50.0 µM 91.6% | [12]; at 100.0 µM 93% | [13]; at 100.0 µM 90% | [14]; at 100.0 µM 95% | [15]; [18] 73% | [15]; at 50.0 µM 91.1% | [16]; at 33.0 µM 85% | [16]; at 100.0 µM 96%

COc1ccc(NC(=S)N/N=C(\c2ccccc2)c2ccccn2)cc1
inactive: [1]; at 1.2 µM -3% | [1]; at 3.7 µM -3% | [1]; at 11.0 µM -3% | [1]; at 33.0 µM 59% | [2]; at 1.2 µM -4% | [2]; at 3.7 µM -3% | [2]; at 11.0 µM -3% | [2]; at 33.0 µM 50% | [3]; at 1.2 µM 0% | [3]; at 3.7 µM 4% | [3]; at 11.0 µM 5% | [3]; at 33.0 µM 3% | [3]; at 100.0 µM 55% | [4]; at 1.2 µM -1% | [4]; at 3.7 µM -6% | [4]; at 11.0 µM 8% | [4]; at 33.0 µM 52% | [5]; at 1.2 µM 0% | [5]; at 3.7 µM 1% | [5]; [17] 12% | [5]; at 11.0 µM -34% | [5]; at 33.0 µM 59% | [5]; at 50.0 µM 68.1% | [6]; at 1.2 µM 0% | [6]; at 3.7 µM -7% | [6]; [17] 13% | [6]; at 11.0 µM -5% | [6]; at 33.0 µM 61% | [7]; at 1.2 µM -4% | [7]; at 3.7 µM -4% | [7]; at 11.0 µM -6% | [7]; at 33.0 µM 65% | [8]; [17] -34% | [9]; at 1.2 µM -1% | [9]; at 3.7 µM -4% | [9]; at 11.0 µM -4% | [9]; at 33.0 µM 55% | [10]; [17] 33% | [11]; at 1.2 µM -6% | [11]; at 3.7 µM 4% | [11]; [17] 35% | [11]; at 11.0 µM 4% | [11]; at 33.0 µM -4% | [11]; at 100.0 µM 66%
active: [1]; at 100.0 µM 96% | [2]; at 100.0 µM 95% | [4]; at 100.0 µM 95% | [5]; [18] 89% | [5]; at 100.0 µM 95% | [6]; [18] 75% | [6]; at 50.0 µM 74.7% | [6]; at 100.0 µM 95% | [7]; at 100.0 µM 95% | [8]; [18] 91% | [8]; at 50.0 µM 78.3% | [9]; at 100.0 µM 95% | [10]; [18] 88% | [10]; at 50.0 µM 79.2% | [11]; [18] 90% | [11]; at 50.0 µM 83.9%
